Experimental data reported in PubChem BioAssay (Tox21).
Results filed as inconclusive are left out. The source made the active and inactive calls. Unless noted, calls follow the shape of the full dose curve.

How the values were obtained:
[1] = Nuclear factor erythroid 2-related factor 2/antioxidant responsive element (Nrf2/ARE) small molecule agonists: qHTS cell viability counter screen in human keratinocytes (AID 1919968; active = well fitted curve in the direction sought with a large enough effect in the repeat runs; an effect the other way counts as inactive or inconclusive; also: nearly all actives have a fitted effect of over 55% in size)
In short: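 Seed 1,500 KeratinoSens cells per well, then incubate 5 h at 37 C/5% CO2. Add compounds in DMSO and incubate 23 h. Add CellTiter-Fluor, wait 1 h and read fluorescence.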

[2] = Nuclear factor erythroid 2-related factor 2/antioxidant responsive element (Nrf2/ARE) small molecule agonists: luciferase reporter gene qHTS assay in human keratinocytes (AID 1919969); also: nearly all actives have a fitted effect of over 35% in size
[3] = target: Gonadotropin-releasing hormone receptor (Homo sapiens) (UniProt P30968); test: Human gonadotropin-releasing hormone receptor (GnRHR) small molecule agonists, calcium flux assay in GnRHR-HEK293 cells (AID 1920063); also: nearly all actives have a fitted effect of over 35% in size
Gonadotropin-releasing hormone receptor (Homo sapiens), sequence (P30968 whole entry, looked up): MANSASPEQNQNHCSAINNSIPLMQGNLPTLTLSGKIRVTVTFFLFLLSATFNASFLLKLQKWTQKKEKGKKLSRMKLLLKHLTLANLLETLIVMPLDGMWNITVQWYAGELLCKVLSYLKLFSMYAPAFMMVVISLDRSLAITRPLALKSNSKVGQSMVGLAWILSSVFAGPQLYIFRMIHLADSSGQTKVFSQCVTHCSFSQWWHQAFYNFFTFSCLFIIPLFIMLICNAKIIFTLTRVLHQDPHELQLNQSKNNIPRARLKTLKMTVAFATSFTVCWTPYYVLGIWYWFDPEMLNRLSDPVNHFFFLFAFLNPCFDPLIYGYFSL
In short: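 Cells: HEK293 stably expressing human GnRHR. Steps: overnight (18 h) culture, 1 h calcium dye loading at 37 C, compound addition, kinetic fluorescence read at 480/540 nm. Each compound tested at 15 concentrations in triplicate.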

[4] = target: KiSS-1 receptor (Homo sapiens) (UniProt Q969F8); test: Human kisspeptin (KISS1R) small molecule agonists, calcium flux assay in KISS1R-HEK293 cells (AID 1920064; active = well fitted curve in the direction sought with a large enough effect in the repeat runs; an effect the other way counts as inactive or inconclusive)
KiSS-1 receptor (Homo sapiens), sequence (Q969F8 whole entry, looked up): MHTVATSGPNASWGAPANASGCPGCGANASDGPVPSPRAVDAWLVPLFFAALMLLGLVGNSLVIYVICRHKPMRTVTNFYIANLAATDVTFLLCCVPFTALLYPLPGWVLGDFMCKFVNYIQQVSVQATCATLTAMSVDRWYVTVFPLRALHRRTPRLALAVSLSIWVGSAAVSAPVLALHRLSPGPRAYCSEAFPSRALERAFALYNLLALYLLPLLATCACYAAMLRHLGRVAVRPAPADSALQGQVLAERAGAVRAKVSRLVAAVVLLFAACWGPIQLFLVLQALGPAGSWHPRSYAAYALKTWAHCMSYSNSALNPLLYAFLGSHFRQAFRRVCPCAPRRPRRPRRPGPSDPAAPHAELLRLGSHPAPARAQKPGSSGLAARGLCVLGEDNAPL
In short: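 Cells plated and incubated 18 h; dye added, 1 h at 37 C; compounds in DMSO pinned in; signal read at 480/540 nm every second for 3 min. Each compound tested at 15 concentrations in triplicate.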

[5] = G protein-coupled receptor (GPCR) small molecule agonists, calcium flux assay: HEK293 wild type cell line counter screen (AID 1920065)
In short: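 Counter-screen of the Tox21 10K library for non-specific calcium release: dye-loaded cells received compounds in DMSO and were monitored by kinetic fluorescence (480/540 nm, 3 min). Fifteen concentrations, run in triplicate.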

[6] = p53 small molecule agonists, cell-based qHTS assay with human liver microsomes (AID 1963577);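 also: p53 response element beta-lactamase reporter cells with liver microsomes plus NADPH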
In short: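 p53RE-bla cells; 5 h settle, 37 C/5% CO2; cpd + HLM 0.5 mg/mL + NADPH 0.5 mg/mL (final); 16 h 37 C; LiveBLAzer 2 h RT dark; fluorescence readout.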

[7] = p53 small molecule agonists, cell-based qHTS assay with rat liver microsomes (AID 1963578)
In short: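 Rat liver microsome activation: microsomes 0.5 mg/mL, NADPH 0.5 mg/mL final; p53RE-bla cells, 16 h 37 C; LiveBLAzer readout, 2 h RT dark.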

[8] = p53 small molecule agonists, cell-based qHTS assay with human liver microsomes: qHTS cell viability counter screen (AID 1963579); also: nearly all actives have a fitted effect of over 45% in size
In short: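 Luminescent CellTiter-Glo read-out, 30 min at room temperature, gauged cytotoxicity in p53RE-bla cells exposed 16 h at 37 C to DMSO-dissolved compounds with metabolic activation by human liver microsomes and NADPH, each 0.5 mg/mL final.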

[9] = p53 small molecule agonists, cell-based qHTS assay: qHTS cell viability counter screen (AID 1963581); also: nearly all actives have a fitted effect of over 45% in size
In short: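 Cells: HCT-116 with p53 response element-driven beta-lactamase. Treatment: 16 h, 37 C, compounds in DMSO. Read: CellTiter-Glo luminescence after 30 min RT.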

[10] = p53 small molecule agonists, cell-based qHTS assay (AID 1963582; active = well fitted activation curve with a large enough effect in the signal ratio in the repeat runs, not every such curve was filed as active; the % refers to the signal ratio)
In short: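 Quantitative HTS in p53RE-bla cells: after a 5 h settling period, compounds delivered in DMSO were left on cells for 16 h at 37 C, and reporter induction was measured as fluorescence following 2 h substrate loading.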

[11] = target: 5-hydroxytryptamine receptor 2A (Homo sapiens) (UniProt P28223); test: 5-hydroxytryptamine receptor 2A (HTR2A) small molecule antagonists, cell-based qHTS assay (AID 1963586); also: nearly all actives have a fitted effect of over 45% in size
5-hydroxytryptamine receptor 2A (Homo sapiens), sequence (P28223 whole entry, looked up): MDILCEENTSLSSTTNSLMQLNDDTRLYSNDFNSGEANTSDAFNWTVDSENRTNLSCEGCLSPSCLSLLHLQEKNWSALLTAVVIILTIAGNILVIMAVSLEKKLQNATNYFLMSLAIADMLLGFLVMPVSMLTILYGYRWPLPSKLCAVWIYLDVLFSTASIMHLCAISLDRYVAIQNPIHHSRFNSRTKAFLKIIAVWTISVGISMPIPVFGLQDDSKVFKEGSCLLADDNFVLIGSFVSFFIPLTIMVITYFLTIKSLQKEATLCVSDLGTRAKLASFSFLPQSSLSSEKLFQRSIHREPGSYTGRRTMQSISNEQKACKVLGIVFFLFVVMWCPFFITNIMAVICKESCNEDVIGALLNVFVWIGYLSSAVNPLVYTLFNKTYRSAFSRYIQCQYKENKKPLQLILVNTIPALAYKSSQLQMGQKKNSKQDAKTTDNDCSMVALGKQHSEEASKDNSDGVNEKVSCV
In short: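 Antagonist-mode intracellular calcium assay: DOI (4 nM) added after 5 min compound pre-incubation at room temperature to dye-loaded HTR2A-CHO cells. Fluorescence followed for 3 min, sampled every second.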

[12] = target: 5-hydroxytryptamine receptor 2A (Homo sapiens) (UniProt P28223); test: 5-hydroxytryptamine receptor 2A (HTR2A) small molecule agonists, cell-based qHTS assay (AID 1963587); also: nearly all actives have a fitted effect of over 30% in size
In short: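 CHO cells stably expressing human HTR2A, plated 18 h, loaded with calcium dye 1 h at 37 C. Agonist mode: compounds added and intracellular calcium fluorescence recorded kinetically for 2 min at 1 sec intervals.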

[13] = target: Muscarinic acetylcholine receptor M1 (Homo sapiens) (UniProt P11229); test: Cholinergic receptor muscarinic 1 (CHRM1) small molecule antagonists, cell-based qHTS assay (AID 1963588); also: nearly all actives have a fitted effect of over 40% in size
Muscarinic acetylcholine receptor M1 (Homo sapiens), sequence (P11229 whole entry, looked up): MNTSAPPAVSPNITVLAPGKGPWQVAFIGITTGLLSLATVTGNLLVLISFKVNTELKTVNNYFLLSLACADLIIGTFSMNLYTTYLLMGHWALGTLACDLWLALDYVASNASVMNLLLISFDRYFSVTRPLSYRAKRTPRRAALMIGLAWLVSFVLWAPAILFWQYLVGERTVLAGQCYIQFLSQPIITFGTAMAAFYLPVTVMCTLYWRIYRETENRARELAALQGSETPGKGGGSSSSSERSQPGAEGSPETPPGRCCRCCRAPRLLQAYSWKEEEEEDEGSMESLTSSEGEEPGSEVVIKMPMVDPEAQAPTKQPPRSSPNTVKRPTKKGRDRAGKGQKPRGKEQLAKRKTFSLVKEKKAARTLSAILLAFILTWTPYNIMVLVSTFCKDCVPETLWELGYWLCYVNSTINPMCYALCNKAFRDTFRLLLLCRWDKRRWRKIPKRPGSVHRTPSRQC
In short: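 CHRM1-CHO calcium-flux assay, antagonist mode. Cells were seeded 18 h, dye-loaded 1 h at 37 C and given compound for 5 min at RT, then acetylcholine was added at 50nM. FDSS fluorescence was read 3 min; 15 concentrations, three runs.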

[14] = target: Muscarinic acetylcholine receptor M1 (Homo sapiens) (UniProt P11229); test: Cholinergic receptor muscarinic 1 (CHRM1) small molecule agonists, cell-based qHTS assay (AID 1963589); also: nearly all actives have a fitted effect of over 35% in size
In short: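 Agonist-mode qHTS in CHO cells stably carrying human muscarinic M1. Intracellular calcium is tracked by fluorescence every second after compound transfer; each compound runs at 15 concentrations in three independent runs.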

[15] = cAMP Responsive Elements (CRE) small molecule agonists, cell-based qHTS assay (AID 1963590)
In short: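 Agonist mode qHTS in CRE-bla HEK 293T cells: compounds dosed from DMSO for 3 h at 37 C/5% CO2, followed by LiveBLAzer B/G FRET substrate for 2 h at room temperature.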

[16] = cAMP Responsive Elements (CRE) small molecule antagonists, cell-based qHTS assay (AID 1963591; active = well fitted inhibition curve with a large enough effect in the signal ratio in the repeat runs, not every such curve was filed as active; the % refers to the signal ratio)
In short: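 Antagonist mode: test compounds are co-incubated with the adenylyl cyclase activator NKH477 (0.25 uM final) on CRE-bla HEK293T cells for 3 h at 37 °C, followed by LiveBLAzer substrate loading.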

[17] = target: Beta-2 adrenergic receptor (Homo sapiens) (UniProt P07550); test: Adrenergic beta2 receptor (ADRB2) small molecule antagonists, cell-based qHTS assay (AID 1963592); also: series mostly up to about 92 µM; nearly all actives have a fitted effect of over 50% in size
Beta-2 adrenergic receptor (Homo sapiens), sequence (P07550 whole entry, looked up): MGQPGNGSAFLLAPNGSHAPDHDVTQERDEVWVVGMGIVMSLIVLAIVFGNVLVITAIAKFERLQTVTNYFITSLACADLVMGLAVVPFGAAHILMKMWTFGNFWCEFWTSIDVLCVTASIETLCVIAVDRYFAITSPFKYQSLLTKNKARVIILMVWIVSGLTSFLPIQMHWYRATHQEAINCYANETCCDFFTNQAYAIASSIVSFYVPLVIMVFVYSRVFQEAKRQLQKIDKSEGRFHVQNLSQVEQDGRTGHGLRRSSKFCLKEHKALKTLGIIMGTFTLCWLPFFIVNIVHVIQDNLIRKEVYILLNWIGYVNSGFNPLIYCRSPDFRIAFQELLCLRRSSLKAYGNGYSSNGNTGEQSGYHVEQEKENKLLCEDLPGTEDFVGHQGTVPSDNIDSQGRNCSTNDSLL
In short: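 Cells (CHO, stable ADRB2 overexpression) incubated 18-20hr at 37C; compounds added from DMSO; agonist mix (1nM isoproterenol, 100uM IBMX, 25uM Ro-20-1724) added; 0.5hr RT; d2-cAMP and anti-cAMP-cryptate added; 1hr RT; 665/615 nm read.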

[18] = target: D(2) dopamine receptor (Homo sapiens) (UniProt P14416); test: Dopamine D2 receptor (DRD2) small molecule agonists, cell-based qHTS assay (AID 1963594); also: nearly all actives have a fitted effect of over 35% in size
D(2) dopamine receptor (Homo sapiens), sequence (P14416 whole entry, looked up): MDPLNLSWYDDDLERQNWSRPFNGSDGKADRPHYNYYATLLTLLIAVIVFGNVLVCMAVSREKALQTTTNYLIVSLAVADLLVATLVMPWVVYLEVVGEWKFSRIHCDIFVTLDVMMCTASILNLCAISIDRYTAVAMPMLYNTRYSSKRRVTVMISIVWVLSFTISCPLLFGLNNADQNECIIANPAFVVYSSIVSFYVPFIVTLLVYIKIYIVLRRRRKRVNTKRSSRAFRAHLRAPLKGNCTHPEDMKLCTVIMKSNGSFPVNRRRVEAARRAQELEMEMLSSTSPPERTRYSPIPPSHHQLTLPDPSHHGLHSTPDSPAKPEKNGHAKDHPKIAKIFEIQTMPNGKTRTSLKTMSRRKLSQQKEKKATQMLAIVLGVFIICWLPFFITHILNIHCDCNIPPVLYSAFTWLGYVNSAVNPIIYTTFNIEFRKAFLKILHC
In short: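 HEK293 cells stably expressing human DRD2, pre-treated with PDE inhibitor Ro20-1724 (0.1 mM final) and compound 10 min at room temperature, then stimulated with NKH477 (200nM […]) for 30 min. cAMP read by HTRF (665/620 nm).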

[19] = target: D(2) dopamine receptor (Homo sapiens) (UniProt P14416); test: Dopamine D2 receptor (DRD2) small molecule antagonists, cell-based qHTS assay (AID 1963595; active = well fitted inhibition curve with a large enough effect in the signal ratio in the repeat runs, with a control signal flat; the % refers to the signal ratio)
In short: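 Cells were plated and grown for 24 h at 37 °C. Ro20-1724 (0.1 mM final) went in first, then compound for 10 min. NKH477 (200 nM) with quinpirole (12 nM) followed for 30 min at RT, then HTRF detection reagents for 1 h.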

[20] = target: Beta-2 adrenergic receptor (Homo sapiens) (UniProt P07550); test: Adrenergic beta2 receptor (ADRB2) small molecule agonists, cell-based qHTS assay (AID 1963593);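 also: CHO cells stably overexpressing human ADRB2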
In short: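 CHO cells stably over-expressing ADRB2 were plated overnight at 37C, then dosed with compounds plus a stimulation mix containing 100uM IBMX and 25uM Ro-20-1724 for 0.5hr at room temperature. cAMP was measured by HTRF competition, 1hr.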

Measured: Potency

C1=Cc2ccccc2C1
not listed: [20]
inactive: all other assays above

OCc1c2ccccc2cc2ccccc12
not listed: [12]
inactive: all other assays above

CCCCCCCCCCC
not listed: [20]
inactive: all other assays above

Clc1nc2ccccc2s1
not listed: [16] | [20]
inactive: all other assays above

NC(=O)CCCCC(N)=O
inactive: all assays above

Cc1cccc(Cl)c1
not listed: [19] | [20]
inactive: all other assays above

O=C(c1ccc2c(c1)C(=O)OC2=O)c1ccc2c(c1)C(=O)OC2=O
not listed: [12] | [15] | [19] | [20]
inactive: all other assays above

CCCc1ccc(N)cc1
not listed: [18]
inactive: all other assays above

CC(C)=CCC/C(C)=C/C(=O)O
inactive: all assays above

CC1(C)C(C=C(Cl)Cl)C1C(=O)OCc1cccc(Oc2ccccc2)c1 (stereo not drawn)
not listed: [20]
inactive: all other assays above

CS(C)(=O)=O
inactive: all assays above

CC(S)C(=O)NCC(=O)O (stereo not drawn)
not listed: [18]
inactive: all other assays above

CCn1cc(C(=O)O)c(=O)c2cnc(N3CCNCC3)nc21
not listed: [20]
inactive: all other assays above

Nc1nccs1
inactive: all assays above

CCCCCCCC(=O)OCCCCCC
not listed: [13] | [19]
inactive: all other assays above
